# Measured values reported in the supplement of paper PMC10681739.
# Assays:
# RUNX1 [1] = molecular target: RUNX1 (UniProt Q01196); experiment: RUNX1 binding intensity (PBM fluorescence), RUNX1 alone (arbitrary fluorescence units); higher = stronger binding; conditions: RUNX1 concentration 2 nM; ETS1 concentration 0 nM
# Description: (§1)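 Cooperative gcPBM on 36-bp genomic probes with neighbouring ETS1 and RUNX1 sites. Recombinant human RUNX1 (2 nM) was incubated alone or with ETS1 (25 nM) and detected with anti-RUNX1 antibody plus Alexa488 secondary. Values are medians over 4 replicate spots; the RUNX1+ETS1 data were normalised to the RUNX1-only data. The probes sit in constant array flanks that are not printed.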
# RUNX1 [2] = molecular target: RUNX1 (UniProt Q01196); experiment: RUNX1 binding intensity (PBM fluorescence) in presence of ETS1, normalised to RUNX1-only experiment (arbitrary fluorescence units); higher = stronger binding; conditions: RUNX1 concentration 2 nM; ETS1 concentration 25 nM
# Description: as §1
# 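For RUNX1 binding intensity (PBM fluorescence) in presence of ETS1, normalised to RUNX1-only experiment in this document: Full-length recombinant human ETS1 or RUNX1 bound to double-stranded 36-bp genomic probes on microarrays, detected by protein-specific primary antibody and Alexa488 secondary, spot fluorescence as median of four replicate spots.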
# 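For RUNX1 binding intensity (PBM fluorescence), RUNX1 alone in this document: Full-length recombinant human RUNX1 bound to double-stranded 36-bp genomic probes on a high-density microarray, scored as Alexa488 fluorescence per spot via anti-RUNX1 antibody, median of four replicate spots.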
# Sequence of RUNX1 (Q01196 whole entry): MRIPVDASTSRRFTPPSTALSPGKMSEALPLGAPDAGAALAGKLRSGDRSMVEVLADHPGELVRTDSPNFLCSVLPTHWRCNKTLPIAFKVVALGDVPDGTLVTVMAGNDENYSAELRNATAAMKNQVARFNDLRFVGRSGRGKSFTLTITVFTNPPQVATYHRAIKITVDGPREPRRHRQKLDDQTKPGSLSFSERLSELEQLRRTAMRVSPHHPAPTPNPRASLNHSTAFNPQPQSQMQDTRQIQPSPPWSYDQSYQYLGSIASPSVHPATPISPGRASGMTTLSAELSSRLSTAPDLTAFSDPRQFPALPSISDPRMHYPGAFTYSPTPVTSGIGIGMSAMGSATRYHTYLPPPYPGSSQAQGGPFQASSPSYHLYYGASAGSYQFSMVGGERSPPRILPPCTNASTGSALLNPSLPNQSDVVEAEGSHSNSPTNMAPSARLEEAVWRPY
Sequence,RUNX1 binding intensity (RUNX1 [1]),RUNX1 binding intensity (RUNX1 [2])
GCTGTCCGTTTCCGAGATGTTAATGCGGGGTCTTGC,866,1070
CCCATCCATCCGCCTCCAAAGTAACCTCAAGAATTT,2140,2490
CCCATTTCCGAGAGTGGCAGGGCTGGGCGCGGTGGG,978,1420
TCCGCCCGCGGATGCTGAGAACCGCAGCTGCACAAG,948,827
GGGGGAGCAAGCGCCTTCCGCGGTCGCTGGGGGGAG,939,812
TGCAGCGCATCCTGGGACGTGCGGGCGGTGCATGAG,727,923
CCATTTCCGCGCACGTCTGCAGATGCGGTAGTCGAT,853,1830
ACGTCAGCATCCGCCGGGCTCGCGGTAAGGTGTGAG,736,1280
ACAGACAGCATCCTGAGCTCGTGGTTAGAACACCCT,841,985
ATTGCTTCCGACGCTACTCCTGCCGGGTCACCACAG,785,1020
AGAGGCAGTTCCGGGGTGGGAACCGCGCGGAGCTTT,687,1220
CACCCTGCCACTTCCCTAAACTCCCCGCACAGGCCG,1640,2140
CGGGCCGGATCGCCTTCGCCGCCGCCCGCCCGCAAA,979,866
GCGGCTTTGTACGGAAACCCACACACATTGTTATTT,984,1020
CAGTGTTCCGCGTCCGGGGGTTTGTGGGAGTTGCCT,989,1120
TGACACCAGCCCTGAGGATGTGGTTCATCCTCCCAC,868,817
ATTAAAAAAATTTCCTTTGTGGTCACTTAGTTATTA,1350,1520
GCTGGGCCATCCTGCCACATGCACCGCATCTCTGGG,759,878
GAGTGCCGTTTCCCCCGCTCACCGCGGGCTAGGGAG,942,1040
CCTCCGGAACGGCGCGGGGGATTGTGGGGTGTAGGG,910,761
GGCCTCGGCCACATCCGGGTTCCACCGCAGATTCGG,819,6490
CCATTTCCCGCCTACCGACCTGCTGCACCGCACGGA,1430,3390
AGTTTTCCGTCGGGCTCCCAGTGACGCCGCAGAGGT,764,1180
GGCGGTGCACTCTGGGAAATGTGGTTTTCGCGGCGC,1090,1500
AGGCCAGACGCCTTCCGTGGTTTACGGTGAGGGTGG,884,799
AAGACACCAACGCTCGGAAACCGCCAGACACCAACG,945,916
TTAACTCCACGGAAGAATAAACCACCACCGCTCACC,1080,908

Sequence,RUNX1 binding intensity (RUNX1 [1]),RUNX1 binding intensity (RUNX1 [2])
TTATGCCTCAGGATGAACGAACCTCAAACACCCAGG,904,858
CGAACTCCCGTCCGGCCGCGCCCGCAGCCCGCCGCC,960,1130
GTTGTCTTGCCCAAAGGAAGTGGTTACTAGACCAGA,793,1490
CAACCCAAGGGGATGTGCTCACTGCGGTGAGGAGGC,806,893
CATCTCGGAAACGGACAGCAAGATCCCGCATTAACA,977,853
CCTGAAGCTCATGCGGAAAACCCACAAAGGGGTGCC,932,828
AGCAGGGCTCGCCGGGAAATGTGGTTTCTCCAGCCG,843,952
CCCCTACTTCCCTTTTTGCTGGGCCGCAGTTTCGGT,1490,2220
GGGTGAGTATTTCCTCCTGCGGTGGGTCGGCATGTA,796,1570
AGAGGCTTCCTGAGGAACTGGTGTGGTCAGGGGAGC,740,1010
TCGCCCACTTCCCCACCTCTCAAAAGACCACAGGCA,1560,2140
CTAGCCAGGAAGATAAAGAAGAAACCACCAAAGAGA,870,834
TGAGTTTTGTTTCCGATTCACCACAGAAGATACTTT,2230,2560
ACCAGAACTAAAGCGGATAGCGGTTAGAAACGCCCA,872,952
GAGGGAGCAGTTCCGGGTGCGGTGCGCGCCAGGGGC,1650,2060
TCTGGCTGGGTGTTGGGATGTGGTTAACCGGGTTGG,797,876
GCTAACGGAACCAGCACGCGGCCACCGCAGGAACCT,853,869
GCTGATAGAACAGGATGTGGTAAAGAAGCAGGCCAA,824,7890
TACCTAGACCCTTTCCGCCCTTACCGCGGCCAGACA,1210,1410
GCACGGCGGAATTTCAAATGGGGTTTTGTGGTTTCT,1220,1280
ACTCACACCACGGAAACTGCGGCTCGGCAGGCTGAG,808,885
GCTGAGGCCGGAAGAGGGTGGGGCCGCGGTGGCTAG,756,1260
CATTCAGTAAAAGGATGTGGTTTAGAACAGATGAAA,958,2150
ACCGAAAACAGGGCCTTCCGCGGTTATACAGATCCT,868,998
GGCGGGGCATCCGGCAGCACCGCCTGCGGGCGCCCG,667,1070
GGGATCCTTCCGCTCCGGGTTAACCCCGACCGCGCC,795,1620
CCCGGCCCAGGAAACTTCAGACTTCACCGCAGCTTC,1060,1030
